Source: PubChem
ANO1 activ: activates or potentiates the mouse TMEM16A chloride channel; hit rate 0.3% among 340,000; AID 623877; HEK293 TMEM16A/YFP-H148Q/I152L, iodide quench fluorescence; stronger effect = lower value; B-score at 10 µM; Q8BHY3;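 active = fluorescence-ratio B-score plate-corrected deviation score at least 3 library SD below zero, with starting fluorescence score within 5 deviations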;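 also: channel opened by trigger with iodide after compound preincubation; score built on the fluorescence ratio of max minus min over baseline; more negative score means more quench and so TMEM16A activation or potentiation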
NOD2 RIPK2 PPI: inhibitors of human NOD2-RIPK2 interaction; CHO BLA complementation NOD2-RIPK2, CCF4 ratio; O43353; AID 624267; inhibition, % at 4.98 µM; hit rate 0.38% among 360,000; in the data active = inhibition above about 21%
Target sequence (O43353 whole entry, looked up): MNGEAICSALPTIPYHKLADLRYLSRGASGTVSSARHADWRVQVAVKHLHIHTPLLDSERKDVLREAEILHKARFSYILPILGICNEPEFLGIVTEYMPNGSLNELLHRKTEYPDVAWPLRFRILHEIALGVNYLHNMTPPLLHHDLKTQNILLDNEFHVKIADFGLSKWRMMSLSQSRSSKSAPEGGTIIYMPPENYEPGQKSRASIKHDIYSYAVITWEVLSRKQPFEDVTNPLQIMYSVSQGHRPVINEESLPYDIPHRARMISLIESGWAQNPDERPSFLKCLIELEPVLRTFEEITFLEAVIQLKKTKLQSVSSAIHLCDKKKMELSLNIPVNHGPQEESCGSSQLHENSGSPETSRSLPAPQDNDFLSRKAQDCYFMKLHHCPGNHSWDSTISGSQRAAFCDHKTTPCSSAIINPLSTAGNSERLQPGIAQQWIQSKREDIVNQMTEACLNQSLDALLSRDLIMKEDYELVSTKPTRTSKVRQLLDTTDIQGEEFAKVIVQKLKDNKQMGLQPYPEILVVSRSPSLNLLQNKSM
TMEM16A inh: blocks the mouse calcium-activated chloride channel TMEM16A. Q8BHY3. normalized B-score (activity score, 25-100; higher = stronger inhibition) at 10 µM. HEK293 TMEM16A/YFP iodide influx fluorescence, ionomycin. hit rate 1.2% among 310,000. AID 588511;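 active = ratio plate-corrected score three or more library SD toward inhibition, starting fluorescence score within five deviations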;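 also: score derived from kinetic fluorescence span divided by baseline fluorescence per well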
HTR2A ag: agonists of mouse serotonin 5-HT2A receptor (HTR2A); AID 624169; CHO-K1 mHTR2A beta-arrestin complementation, luminescence; percent of 30 µM serotonin response; activation, % at 7.6 µM; hit rate 0.66% among 360,000;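 active = activation above a run cutoff, the mean activation of all tested compounds plus 3 SD, cut at about 14% in these data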
TLR9-MyD88 inh: inhibitors of human TLR9-MyD88 binding. Q9NR96+Q99836. CHO BLA complementation TLR9-MyD88, CCF4 FRET ratio. inhibition, % at 4.98 µM. hit rate 0.21% among 340,000. AID 504734;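 active = inhibition above the mean over all tested compounds plus 3 SD, cut at about 21% in these data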
TLR4 MyD88 comp: TLR4-MyD88 interaction inhibition in cells; O00206+Q99836; HeLa CL3-4 TLR4/MyD88 BLA complementation, FRET ratio; inhibition, % at 8.4 µM; hit rate 0.18% among 200,000; AID 861; in the data active = inhibition above about 25%
NOD2-RIPK2 conf: NOD2-RIPK2 interaction inhibition confirmed. shares compounds with NOD2 RIPK2 PPI. CHO cells, NOD2-RIPK2 BLA complementation, CCF4 FRET. inhibition, % at 4.98 µM. hit rate 70% among 1,200. AID 624370;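 active = mean inhibition across replicates above a set limit taken from the earlier primary screen, cut at about 21% in these data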
NOD2 BLA counter: hits BLA reporter in NOD2-RIPK2 inhibitor counterscreen | shares compounds with NOD2 RIPK2 PPI | CHO BLA reporter, CCF4 FRET ratio | inhibition, % at 4.98 µM | hit rate 57% among 1,200 | AID 624371;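 active = mean inhibition above the low-control mean inhibition plus three low-control SD, cut at about 11% in these data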
Hits are given with their value. A selection: hits, their analogues and other compounds. The true share with any hit is near 2.4%.

For O=C1N/C(=C/c2ccc(N3CCOCC3)o2)C(=O)N1c1ccccc1 the results were ANO1 activ inactive, NOD2 RIPK2 PPI 40, TMEM16A inh inactive, HTR2A ag inactive, TLR9-MyD88 inh inactive, TLR4 MyD88 comp inactive, NOD2-RIPK2 conf inactive and NOD2 BLA counter inactive.
Screening CC(=O)Oc1c(-c2ccco2)oc2ccccc2c1=O returned ANO1 activ inactive, NOD2 RIPK2 PPI 28, TMEM16A inh inactive, HTR2A ag inactive, TLR9-MyD88 inh inactive, TLR4 MyD88 comp inactive, NOD2-RIPK2 conf 31 and NOD2 BLA counter 30.
For CCOC(=O)Cc1csc2nc3sc(C)c(C)c3c(=O)n12 the results were ANO1 activ inactive, NOD2 RIPK2 PPI inactive, TMEM16A inh inactive, HTR2A ag inactive, TLR9-MyD88 inh inactive and TLR4 MyD88 comp inactive.
For CCc1cc(SC#N)cc(C)c1NC(=O)CCl the results were ANO1 activ inactive, NOD2 RIPK2 PPI 24, TMEM16A inh inactive, HTR2A ag inactive, TLR9-MyD88 inh inactive, TLR4 MyD88 comp inactive, NOD2-RIPK2 conf 25 and NOD2 BLA counter inactive.
For COc1ccc(NC(=O)C(c2cc3ccccc3o2)n2c(=O)c(-c3cc4ccccc4[nH]3)nc3ccccc32)cc1 (configuration not stated) the results were NOD2 RIPK2 PPI 51, HTR2A ag inactive, NOD2-RIPK2 conf 46 and NOD2 BLA counter 68.
Cc1cc(SC#N)cc(C)c1NC(=O)CCl was read as ANO1 activ inactive, NOD2 RIPK2 PPI 31, TMEM16A inh inactive, HTR2A ag inactive, TLR9-MyD88 inh inactive, TLR4 MyD88 comp inactive, NOD2-RIPK2 conf 28 and NOD2 BLA counter inactive.
Screening CC(Sc1ccc(S(=O)(=O)N2CCOCC2)cc1[N+](=O)[O-])C(=O)O (configuration not stated) returned ANO1 activ inactive, NOD2 RIPK2 PPI 37, TMEM16A inh inactive, HTR2A ag inactive, TLR9-MyD88 inh inactive, TLR4 MyD88 comp inactive, NOD2-RIPK2 conf inactive and NOD2 BLA counter inactive.
For COc1ccc(NC(=O)C(c2ccc(OC)cc2)n2c(=O)c(-c3cc4ccccc4[nH]3)nc3ccccc32)cc1 (configuration not stated) the results were NOD2 RIPK2 PPI 44, HTR2A ag inactive, NOD2-RIPK2 conf 40 and NOD2 BLA counter 66.
For CCN(Cc1ccccc1)C(=O)CSc1n[nH]c(N)n1 the results were ANO1 activ inactive, NOD2 RIPK2 PPI inactive, TMEM16A inh inactive, HTR2A ag inactive and TLR9-MyD88 inh inactive.
`O=c1[nH]c2ccccc2nc1-c1nnnn1C1CCCC1` gave NOD2 RIPK2 PPI inactive and HTR2A ag inactive.
`CC(C)(C)OC(=O)n1cccc1/C=C1\c2ccccc2C(=O)N1c1ccccc1` gave ANO1 activ inactive, NOD2 RIPK2 PPI 41, HTR2A ag inactive, TLR9-MyD88 inh inactive, NOD2-RIPK2 conf inactive and NOD2 BLA counter inactive.
For Cc1c(CN2CCC(CO)(Cc3cccc(C(F)(F)F)c3)CC2)c2ccccc2n1C the results were ANO1 activ inactive, NOD2 RIPK2 PPI inactive, TMEM16A inh inactive, HTR2A ag inactive, TLR9-MyD88 inh inactive and TLR4 MyD88 comp inactive.
CCOc1ccc(C(=O)Nc2nnc(S(=O)(=O)Nc3ccccc3C)s2)cc1 was read as ANO1 activ inactive, NOD2 RIPK2 PPI 24, TMEM16A inh inactive, HTR2A ag inactive, TLR9-MyD88 inh inactive, NOD2-RIPK2 conf inactive and NOD2 BLA counter inactive.
Screening Cc1ccc(/C([O-])=C(/C(=S)NCc2ccccc2)[n+]2cccc(CO)c2)cc1[N+](=O)[O-] returned ANO1 activ inactive, NOD2 RIPK2 PPI inactive, HTR2A ag inactive, TLR9-MyD88 inh inactive and TLR4 MyD88 comp inactive.
Screening C[C@H](NC(=O)N1CCn2c1nc1ccccc12)C(=O)N1CCCCC1 returned ANO1 activ inactive, NOD2 RIPK2 PPI 21, TMEM16A inh inactive, HTR2A ag inactive, TLR9-MyD88 inh inactive, NOD2-RIPK2 conf inactive and NOD2 BLA counter inactive.
For CN(CC(=O)Nc1ccccc1Cl)C(=O)COC(=O)c1nc(Cl)c(Cl)c(Cl)c1Cl the results were ANO1 activ inactive, NOD2 RIPK2 PPI 24, TMEM16A inh inactive, HTR2A ag inactive, TLR9-MyD88 inh inactive, NOD2-RIPK2 conf 28 and NOD2 BLA counter inactive.
`O=C(CCN1CCOCC1)c1ccc(N2CCCCC2)cc1` gave ANO1 activ inactive, NOD2 RIPK2 PPI inactive, HTR2A ag inactive and TLR9-MyD88 inh inactive.
Screening O=C(NCc1ccco1)c1cnn2c1NC(c1ccccc1)CC2C(F)(F)F (configuration not stated) returned ANO1 activ inactive, NOD2 RIPK2 PPI inactive, TMEM16A inh inactive, HTR2A ag inactive, TLR9-MyD88 inh inactive and TLR4 MyD88 comp inactive.
`Cc1csc(=O)n1CC(=O)OCC(=O)NNC(=O)c1ccccc1` gave ANO1 activ inactive, NOD2 RIPK2 PPI inactive, TMEM16A inh inactive, HTR2A ag inactive and TLR9-MyD88 inh inactive.
Screening Nc1ccn(CC(=O)NCc2ccc3c(c2)OCO3)c(=O)n1 returned ANO1 activ inactive, NOD2 RIPK2 PPI inactive, HTR2A ag inactive and TLR9-MyD88 inh inactive.
`C=CCNc1oc(Cc2cccc3ccccc23)nc1C#N` gave ANO1 activ inactive, NOD2 RIPK2 PPI inactive, TMEM16A inh inactive, HTR2A ag inactive, TLR9-MyD88 inh inactive and TLR4 MyD88 comp inactive.
Screening CCOC(=O)COc1cc2c(C(=O)OCC)c(C)oc2cc1Br returned ANO1 activ inactive, NOD2 RIPK2 PPI inactive, TMEM16A inh inactive, HTR2A ag inactive, TLR9-MyD88 inh inactive and TLR4 MyD88 comp inactive.
Screening CCOC(=O)C1=C(C)N(CCCC(=O)O)C(=O)NC1c1ccc(OC)cc1 (configuration not stated) returned ANO1 activ inactive, NOD2 RIPK2 PPI inactive, TMEM16A inh inactive, HTR2A ag inactive, TLR9-MyD88 inh inactive and TLR4 MyD88 comp inactive.
For COc1cccc(OC)c1C(=O)NC(=S)Nc1ccc2oc(-c3ccncc3)nc2c1 the results were ANO1 activ inactive, NOD2 RIPK2 PPI 64, TMEM16A inh inactive, HTR2A ag inactive, TLR9-MyD88 inh inactive, TLR4 MyD88 comp inactive, NOD2-RIPK2 conf inactive and NOD2 BLA counter inactive.
Screening COc1ccc(OCC(=O)N2CCC3(CC2)CC(=O)c2ccccc2O3)cc1 returned ANO1 activ inactive, NOD2 RIPK2 PPI inactive, TMEM16A inh inactive, HTR2A ag inactive and TLR9-MyD88 inh inactive.
CCSc1ccc(-c2cc(NC=O)c3ncc(-c4cccc(C(=O)NCCN(C)C)c4)n3c2)cc1 was read as NOD2 RIPK2 PPI 23, HTR2A ag inactive, NOD2-RIPK2 conf 25 and NOD2 BLA counter inactive.
